Source: PubChem BioAssay (several laboratories)
Only some compounds are listed: those with a hit (about 0.99% of all), similar ones and a draw of the others.
Keap1-Nrf2 PPI = Keap1-Nrf2 protein-protein interaction inhibitors, primary screen, biochemical, fluorescence polarization, single point; Kelch-like ECH-associated protein 1 (Homo sapiens), Q14145; Keap1 Kelch-Nrf2 peptide fluorescence polarization, 1536-well; inhibition, % at 9.4 µM; 0.15% of 340,000 active; AID 504523, 2011; in the data active = inhibition above about 12%;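 also: human Keap1 Kelch domain with fluorescein labeled Nrf2 9mer peptide probe; 0% = neutral control wells and 100% = peptide positive control; higher means more block of Keap1 binding to Nrf2 peptide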
RTF Ca sens inh = cardiac RTF calcium sensitivity inhibitors, primary screen, biochemical, IANBD-TnC fluorescence, EC70 calcium; inhibition, % at 7.15 µM; 0.12% of 340,000 active; IANBD-labeled cardiac RTF, Ca2+ fluorescence; AID 493244, 2011;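 active = inhibition above the mean inhibition of all tested compounds plus 3 SD, cut at about 17% in these data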;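 also: assay run at fixed EC70 calcium of 1.6 mM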
C-LANA FP = inhibitors of KSHV C-LANA binding to DNA, primary screen, biochemical, fluorescence polarization, FAM-LBS DNA, MBP-C-LANA, single point; Kaposi's sarcoma herpesvirus LANA C-terminal domain (residues 932-1162) DNA binding; inhibition, % at 9 µM; 0.078% of 340,000 active; AID 504423, 2011;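 active = highest replicate inhibition at or above 60% at 9 µM, even if other replicates fall short; inactive = all replicates below 60% inhibition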;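 also: 0% = neutral control wells and 100% = 4 µM acridine orange control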
RTF Ca sens act = cardiac RTF calcium sensitivity activators, primary screen, biochemical, IANBD-TnC fluorescence, EC20 calcium; Troponin I, cardiac muscle (Homo sapiens) + Troponin T, cardiac muscle (Homo sapiens) + …; IANBD-labeled TnC RTF fluorescence at EC20 calcium; 0% EC20 calcium, 100% full calcium; activation, % at 7.2 µM; 0.24% of 340,000 active;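 active = activation above the mean over all tested compounds plus 3 SD, cut at about 30% in these data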;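 also: rise in fluorescence read as greater calcium sensitivity of cardiac thin filaments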
LANA-H2B inh = blockers of LANA interaction with H2A/H2B – biochemical, FP readout, HTS, primary screen; Protein LANA1 (Human herpesvirus 8 type P (isolate GK18)), Q9QR71; inhibition, % (test concentration not listed); 0.6% of 320,000 active; cell-free LANA-H2A/H2B peptide, fluorescence polarization; in the data active = inhibition mostly above about 10%, no sharp cut-off; inactive = mostly below about 6.7%
Keap1 TSA = Keap1 Kelch domain binders by thermal stabilisation, dose response, biophysical, thermal shift, RT-PCR instrument, cherry-pick; 8% of 400 active; max delta Tm, degrees C; shares compounds with Keap1-Nrf2 PPI; delta Tm; stronger effect = higher value; in the data active = max delta Tm above about 0.48 degrees C
Sypro dye melt = Sypro Orange dye melt without protein, dose response, artefact control for Keap1-Nrf2 interaction inhibitor project, biochemical, thermal shift counterscreen, cherry-pick | shares compounds with Keap1-Nrf2 PPI | Sypro Orange dye-only thermal melt, no protein, delta Tm; top dose 26 µM | delta Tm, degrees C (no concentration beside the values) | 140 tested, under 10 active;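 active = at highest dose tested, delta Tm positive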
Numbers without * were called inactive; i = inactive; . = no result given; + = active, no number.

SMILES	Keap1-Nrf2 PPI	RTF Ca sens inh	C-LANA FP	RTF Ca sens act	LANA-H2B inh	Keap1 TSA	Sypro dye melt
CCCCCCCC(=O)OCC(O)CO (stereo unspecified)	-3.7	1.6	0.7	3.8	1.1	.	.
COc1ccc2c(c1OC)C(C1c3c(cc4c(c3OC)OCO4)CCN1C)OC2=O (stereo unspecified)	4.4	0.4	1.6	1.4	-1.9	.	.
CN1CC=C2C(C#N)=C(N)C(C#N)(C#N)C(c3ccsc3)C2C1 (stereo unspecified)	17.4*	-32.9	36.0	27.9	9.6	-0.17	.
COc1ccc(CN2CCCCCC2)c(C)c1C	-0.3	10.9	1.0	2.0	1.1	.	.
Cc1cccc(-n2c(O)c(C=NC3CCS(=O)(=O)C3)c3ccccc3c2=O)c1C (stereo unspecified)	2.0	-9.1	-1.0	3.6	0.4	.	.
COc1ccc(/C=c2\s/c(=C(/C#N)C(=O)NCc3ccco3)n(-c3ccccc3)c2=O)cc1	13.1*	-10.7	13.1	-1.4	1.0	-0.02	.
O=C(NCCC1=CCCCC1)NC1CCCCC1	0.9	-2.7	-1.5	-2.1	-0.2	.	.
O=C(Nc1ccccc1O)c1ccc2c(c1)C(=O)N(N1C(=O)c3ccccc3C1=O)C2=O	-2.3	-2.9	1.2	-6.0	4.0	.	.
Cc1cc(NC(=O)CSc2nnc(-c3ccncc3)n2C)n(-c2ccccc2)n1	14.6*	-12.5	11.9	2.9	0.4	-0.15	-22.3
COc1ccc2noc3c2c1C(=O)c1ccccc1-3	106.1*	i	129.7*	+	167.3*	0.04	6.24*
CCCC1C2CN(C(C)C)CC=C2C(C#N)=C(N)C1(C#N)C#N (stereo unspecified)	20.2*	-51.8	44.8	51.8*	30.4*	-0.16	-26.1
O=C(NNc1cc(Cl)ccc1Cl)c1cccs1	30.6*	.	14.1	.	-2.9	-0.11	.
COc1ccc(-n2nnnc2SCC(=O)N(C)C2CCS(=O)(=O)C2)cc1 (stereo unspecified)	-7.3	-4.1	1.9	-1.2	-2.2	.	.
COC(=O)c1cc(C)nc2c1c(C)nn2-c1ccccc1	43.7*	-4.0	19.9	-2.2	0.5	-0.15	-27.9
COc1cc(/C=C/C(=O)OCC(=O)c2ccc3c(c2)NC(=O)CO3)ccc1OC(F)F	21.1*	0.0	11.4	-1.8	0.1	-0.12	-26
O=S(=O)(c1ccccc1)N1CCCC1c1nc2ccccc2s1 (stereo unspecified)	0.6	-0.6	0.9	1.0	8.1	.	.
O=C(NCc1cccs1)C1CC(O)CN1C(=O)Nc1ccccc1 (stereo unspecified)	-0.7	7.0	0.6	-6.5	-2.4	.	.
O=[N+]([O-])c1cncc([N+](=O)[O-])c1Nc1cccc(O)c1	35.2*	-9.3	27.0	0.6	0.4	-0.14	.
Cc1ccc(S(=O)(=O)N2CCCCC2)cc1NC(=O)c1ccccc1Cl	31.3*	-23.0	23.2	6.6	-2.1	-0.18	.
CNCCCC1c2ccccc2C=Cc2ccccc21	-1.7	-1.7	1.2	-5.0	-5.0	.	.
CNc1ccc2c3c(cccc13)C(=O)N(C)C2=O	109.2*	i	109.0*	+	88.3*	0	.
CC1(C)CC(=O)C2=C(C1)OC(N)=C(C#N)C2c1cc2c(cc1[N+](=O)[O-])OCO2 (stereo unspecified)	15.3*	-13.6	21.8	10.3	i	-0.01	-21.5
COc1ccc(CC(=O)O)cc1O	2.4	5.4	2.1	-4.9	-0.7	.	.
CCOC(=O)C1CCCN(S(=O)(=O)CCNC(=O)c2ccccc2)C1 (stereo unspecified)	-0.4	-2.9	-0.9	-3.8	-1.6	.	.
CCCCCCn1c(=O)[nH]c2nc3cc(N)c(C)cc3nc2c1=O	27.3*	i	48.6	627.3*	.	0.59	-21.2
SMILES	Keap1-Nrf2 PPI	RTF Ca sens inh	C-LANA FP	RTF Ca sens act	LANA-H2B inh	Keap1 TSA	Sypro dye melt
Cc1ccccc1-n1c(=O)cc(N2CCc3ccccc32)[nH]c1=O	0.8	-2.1	-1.5	0.6	4.3	.	.
Cc1ccc(C)c(N2CCN(C(=O)c3cc4ccccn4n3)CC2)c1	16.3*	-197.2	44.3	102.8*	29.8*	0.38	-28.2
CCN(CC)CCN1C(=O)c2cccc3cc(N)cc(c23)C1=O	13.5*	-48.7	59.7	23.8	2.8	-0.08	.
COc1ccc2nc(SCC(=O)NCCc3ccccc3)[nH]c2c1	-1.5	-4.2	0.9	0.8	-4.5	.	.
CCCCOc1ccc(C2OC34CCCCC3C(C#N)(C#N)C2(C#N)C(=N)O4)cc1 (stereo unspecified)	27.2*	-31.7	60.3*	23.2	6.8	0.03	-27.3
CCCCC(CC)CO (stereo unspecified)	0.1	-4.3	1.5	4.2	.	.	.
CN1CC=C2C(C#N)=C(N)C(C#N)(C#N)[C@H](c3cccs3)[C@H]2C1	26.0*	-85.7	56.8	41.4*	13.1	-0.02	-27.6
Cc1ccc(/C=C2\Oc3c(ccc(O)c3CN3CCN(C)CC3)C2=O)cc1	-11.8	-38.6	11.7	19.7	3.8	.	.
Cc1c(N)cc(N)cc1C(=O)O	14.9*	-35.9	23.5	1.0	-2.3	-0.15	.
Nc1cc(N)c(OCC(F)(F)F)cc1OCC(F)(F)F	-3.1	-8.1	4.1	-0.3	2.8	.	.
Cc1[nH]nc2c1C(CC(C)C)C(C#N)=C(N)O2 (stereo unspecified)	46.2*	.	28.4	.	7.6	-0.17	-32.9
C=CCOc1ccc(C2OC34CCCCC3C(C#N)(C#N)C2(C#N)C(=N)O4)cc1 (stereo unspecified)	11.2*	-32.0	36.4	27.4	10.5	-0.08	-27.3
CCn1nnnc1SCC(=O)N(C)C1CCS(=O)(=O)C1 (stereo unspecified)	37.2*	-0.5	15.4	1.9	5.5	-0.13	.
OCC1(Cc2ccc(Cl)cc2)CCN(CC2CC=CCC2)CC1 (stereo unspecified)	-1.2	10.5	-1.3	10.1	2.6	.	.
Cc1c(Cl)c([N+](=O)[O-])nn1CC(=O)NC(C)c1ccccc1 (stereo unspecified)	-0.6	3.9	-1.5	-2.2	-0.9	.	.
CCc1ccc(NC(=O)c2cc(C)no2)cc1	5.0	-3.3	0.4	-0.8	2.9	.	.
